Assay results reported in PubChem BioAssay AID686978 (National Center for Advancing Translational Sciences (NCATS), 2013).
Screen size: about 420,000 compounds; about 64,000 (15%) were called active. About 27% were inconclusive and are not listed. The list is a sample of the results. Values without a mark were called inactive. Calls follow the shape of the dose curve; as a rule, active = well fitted inhibition curve with a large enough effect; inconclusive = small, poorly fitted or top-dose-only effect; inactive = flat fitted curve, though single readings scatter.

test: qHTS for Inhibitors of human tyrosyl-DNA phosphodiesterase 1 (TDP1): qHTS in cells in absence of CPT; conditions: DT40 Tdp1-/- hTDP1 cells, no CPT, ATP luminescence, 48 h; activity change, negative = growth inhibition: at 46.2 µM (top of the series); also: nearly all actives have a fitted effect of over 55% in size
Method in brief: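 Stably hTDP1-transfected Tdp1-null chicken DT40 cells were treated with library compounds minus camptothecin and grown for at least 48 hr at 37 °C, after which cellular ATP was quantified by luminescence.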
% is scaled to controls: 0 for no effect and ±100 for the full control effect; potency is read from the fitted curve at half-maximal effect.

Structure (SMILES)	activity change, negative = growth inhibition	Potency
Cc1cc(=O)oc2c3c(cc(OCC(=O)NCc4ccccn4)c12)OC(C)(C)CC3	–	25.9 µM (active)
Cn1c(=O)n(C)c2cc(/C=N/NC(=O)c3cccc(Br)c3)ccc21	-24.1%	–
CC[C@H](C)C(=O)N[C@H]1CCCN1C(=O)/C=C/c1ccccc1	7.88%	–
NNC(=O)c1ccc(COCC(F)(F)C(F)F)cc1	-11.3%	–
O=C(Cn1cc(C(=O)c2cccs2)c2ccccc21)NCc1cccs1	-28.4%	–
Cc1ccc2sc(NNC(=O)c3ccc4c(c3)OCCO4)nc2c1C	-29%	–
Cc1cc(=O)oc2c(C)c(OCC(=O)NCCc3ccc(S(N)(=O)=O)cc3)ccc12	2.29%	–
Cc1ccc(S(=O)(=O)NC(=O)N2CCCC(C)(C)C2)cc1	-5.23%	–
COc1ccccc1CC(=O)Nc1ccc([N+](=O)[O-])cc1OC	-0.609%	–
COc1ccc(CNC(=O)Cn2nnc(-c3ccc(S(C)(=O)=O)cc3)n2)cc1	3.37%	–
O=C(N[C@@H](Cc1ccccc1)C(=O)OCc1ccccc1)c1nc[nH]c1C(=O)NC1CCNCC1	0.388%	–
COc1cc(/C=N\NC(=O)C2C(=O)NCC2c2ccccc2)cc(OC)c1O (centres undefined)	-14.8%	–
O=C(Nc1nnc(-c2ccc(F)cc2)s1)c1c(F)cccc1Cl	-13%	–
Cc1c(Cl)cccc1NC(=O)CC1SC(=NCC2CCCO2)NC1=O (centres undefined)	-9.62%	–
Cc1nc(CN(C)C(=O)CC2C(=O)NCCN2Cc2ccc(F)cc2)cs1 (centres undefined)	-2.58%	–
Cn1nnnc1SCC(=O)Nc1ccccc1C(=O)NC1CC1	9.22%	–
CC(=O)OC(C(=O)NCCc1ccccc1)c1cccnc1 (centres undefined)	-11.2%	–
COC(=O)Cc1ccc(NC(=S)NCc2ccco2)cc1	-22.3%	–
COc1cccc2c1OCC(CN1CCN(C3CCCCC3)C(CCO)C1)=C2 (centres undefined)	-8.3%	–
O=C(Nc1cccn(Cc2c(Cl)cccc2Cl)c1=O)c1ccc(Cl)cc1	-16.9%	–
CC(C)C(NC(=O)c1c(F)cccc1F)C(=O)NCc1ccncc1 (centres undefined)	-15.1%	–
CC1CN(/C=C/C(=O)C(F)(F)F)CC(C)O1 (centres undefined)	-15.9%	–
COc1ccc(/C=N/NC(=O)c2ccc(Cl)cc2)cc1COC(C)=O	-8.42%	–

Structure (SMILES)	activity change, negative = growth inhibition	Potency
Cc1csc(=NC(=O)c2ccccc2)n1CCO	-16.2%	–
CCOC(=O)N1CCC(N2CCOc3ccc(CN4CCC(O)(c5cccnc5)CC4)cc3C2)CC1	-21.8%	–
O=C(NC1CCCCC1)C1c2ccccc2C(=O)N1Cc1ccco1 (centres undefined)	3.48%	–
COc1ccc(-n2c(C)cc(C(=O)CN3C(=O)NC4(CCc5ccccc54)C3=O)c2C)cc1 (centres undefined)	–	18.4 µM (active)
C/C(=N\N1CCN(Cc2ccc(C)cc2)CC1)c1ccco1	-25.2%	–
COc1ccccc1-c1nnc(SCC(=O)Nc2cc(C)on2)o1	8.42%	–
CC(C)(C)C(=O)/C(C#N)=C/c1ccc(O)cc1	-9.28%	–
CCOc1cc(C(=S)N2CCOCC2)ccc1OS(=O)(=O)c1ccc(Br)cc1	–	20.6 µM (active)
CN(CC(=O)Nc1cccc2c1CCCC2)S(=O)(=O)c1ccc(Cl)cc1	-24.1%	–
O=C(NCCOc1ccccc1)c1ccccc1	-0.273%	–
Cc1cccc(C)c1N1C(=O)CN(Cc2ccccc2)C1=S	-1.87%	–
Cc1ccc2c(c1)N(CCCC(=O)NCc1cccnc1)C(=O)CO2	1.85%	–
Cc1nc2c(OCC(=O)C(C)(C)C)cccn2c1N(C)Cc1cccs1	-75%	–
Cc1nn(C)c(C)c1Sc1ccccc1N	-25.8%	–
COc1ccccc1NC(=O)C1=C(C)NC2=C(C(=O)CCC2)C1c1ccc(C)o1 (centres undefined)	-2.13%	–
Cc1ccc2nnn(Cc3cccc(C(C)(C)C)c3O)c2c1	–	11.6 µM (active)
CC(=O)Nc1c(C)nn(-c2ccccc2)c1N1CCC(C(=O)Nc2cc(Cl)ccc2C)CC1	-0.851%	–
COc1ccc(C(C)=O)cc1COc1ccc(Cl)c(C)c1	–	9.2 µM (active)
Cc1cc(-c2ccnc(-n3ncc(C(=O)NCCc4ccncc4)c3C)n2)c(C)s1	-20.8%	–
CN(C)c1ccc(C(CC(=O)O)C(=O)O)cc1 (centres undefined)	3.38%	–
CCC(Sc1nncn1C)C(=O)Nc1nnc(-c2ccc(Cl)cc2)s1 (centres undefined)	-15.8%	–
C=C(Br)Cn1c(CCCC)nc2ccccc21	–	11.6 µM (active)
COc1ccc(-c2cc(C(F)(F)F)n3nc(C(=O)N4CCOCC4)c(Cl)c3n2)cc1	–	29.1 µM (active)

Structure (SMILES)	activity change, negative = growth inhibition	Potency
CC(=O)Nc1cc(-c2ccc(N3CCN(C)CC3)cc2)cn2c(-c3ccc(F)cc3)cnc12	–	4.61 µM (active)
COc1ccc(NC(=O)CCN2CCCC2)c(OC)c1	0.0354%	–
CCCC(=O)C1CCN(Cc2ccccc2)CC1	-5.82%	–
CCN1C(=O)[C@@H]2[C@@H](c3ccc(-c4cccc(Cl)c4)cc3)N3CCC[C@@]3(C(=O)OC)[C@@H]2C1=O	–	16.4 µM (active)
O=C(/C=C/c1ccc(Cl)cc1Cl)NCc1ccco1	-27.7%	–
Cc1ccc(NC(=O)c2cc([N+](=O)[O-])ccc2Cl)c(O)c1	-26.4%	–
FC(F)(F)Oc1ccc(-c2cn3cccnc3n2)cc1	-19%	–
Cn1c(C(=O)OC(C(=O)NC2CCCCC2)c2ccccn2)cc2sccc21 (centres undefined)	-19.1%	–
Cc1ccc(NC(=O)CC(=O)Nc2ccc(C)cc2)cc1	1.48%	–
CN(c1nc2ccccc2n2c(-c3ccco3)nnc12)S(=O)(=O)c1ccccc1	-12.7%	–
O=S(=O)(ON(c1ccccc1)S(=O)(=O)c1ccccc1)c1ccccc1	-27.9%	–
Cc1nc(N)nc(SCc2ccc([N+](=O)[O-])cc2)c1N	–	25.9 µM (active)
COc1ccc2[nH]cc(CCN3C(=O)c4ccc(C(=O)O)cc4C3=O)c2c1	-14.5%	–
Cc1ccc(C(=O)Nc2nnc(C3=COCCO3)o2)cc1C	–	23.1 µM (active)
Cc1ccc(C)c(C(=O)N2CCC(n3nccc3NC(=O)C3CC3)CC2)c1	-4.33%	–
O=C(CN1CCSCC1)N/N=C/c1ccc(F)cc1	-12.8%	–
COc1ccc(-c2nn(-c3ccccc3)cc2/C=C\C(=O)N2CCOCC2)cc1[N+](=O)[O-]	2.01%	–
CC(=O)N/C(=C/c1ccc(Cl)cc1)C(=O)NCCc1c[nH]c2ccccc12	-27.7%	–
O=C(Nc1ccn(Cc2ccccc2)n1)c1cccc(F)c1	-29.1%	–
Cc1ccc(-c2nnc(CN3CCN(C)CC3)o2)cc1	-10.4%	–
COc1ccccc1-n1c(SCC(=O)Nc2cccc(C(=O)O)c2)nnc1-c1ccccc1O	-7.49%	–
O=C(CNS(=O)(=O)c1cccc(C(F)(F)F)c1)Nc1ccccc1F	-2.97%	–
CC1CCC(N2CC(=O)N(CCC3=CCCCC3)C(c3ccc(F)cc3)C2=O)CC1 (centres undefined)	–	10.3 µM (active)
